Laboratory results published in the supplement of paper PMC9588786.
Where a name gives a salt, the structure may show the parent alone. ± gives the standard deviation of the averaged measurements.

System: HT-1080
Test: relative cell viability with RSL3 co-treatment (fraction of control); higher = stronger protection from RSL3-induced ferroptosis (higher viability)
Details: 10 µM
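Also: viability read as CCK-8 absorbance at 450 nm in cells co-exposed to the GPX4 inhibitor RSL3, relative to a 0.01% DMSO vehicle control.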

| Compound | relative cell viability |
| --- | --- |
| C[C@@H]1COCCN1c1cc(C2([S@](C)(=N)=O)CC2)nc(-c2cc[nH]c3nccc2-3)n1 | 0.777 ± 0.06 |
| C[S+]([O-])c1ccc(-c2nc(-c3ccc(F)cc3)c(-c3ccncc3)[nH]2)cc1 (stereo not drawn) | 0.603 ± 0.032 |
| COc1cc(Nc2ncc(F)c(Nc3ccc4c(n3)NC(=O)C(C)(C)O4)n2)cc(OC)c1OC [R406 (free base)] | 0.79 ± 0.02 |
| COc1cc(CCc2cc(NC(=O)c3ccc(N4CC(C)NC(C)C4)cc3)n[nH]2)cc(OC)c1 (stereo not drawn) | 0.673 ± 0.14 |
| C[C@]1(O)C[C@@H](c2nc(-c3ccc4ccc(-c5ccccc5)nc4c3)c3c(N)nccn32)C1 [Linsitinib (OSI-906)] | 0.587 ± 0.029 |
| NC1(Cc2ccc(Cl)cc2)CCN(c2ncnc3[nH]ccc23)CC1 | 0.473 ± 0.25 |
| Cc1ccccc1CN1C2=NCCN2C(=O)C2=C1CCN(Cc1ccccc1)C2 [TIC10 Analogue] | 0.62 ± 0.079 |
| Cc1cc(CS(=O)(=O)c2ccccc2)cc(OCc2ccc(CN3CCC[C@@H]3CO)cc2)c1 | 0.723 ± 0.12 |
| Oc1cc(O)cc(/C=C/c2ccc(O)c(O)c2)c1 [Piceatannol] | 0.717 ± 0.04 |
| COc1cc(Nc2ncc3c(n2)-c2ccc(Cl)cc2C(c2c(F)cccc2OC)=NC3)ccc1C(=O)O [Alisertib (MLN8237)] | 0.39 ± 0.18 |
| O=C1NC(=O)/C(=C/c2cccc(C(F)(F)F)c2)S1 | 0.807 ± 0.015 |
| COc1cccc(-n2c(=O)[nH]c3cc(Cl)n(-c4ccc(-c5cccc(OC)c5O)cc4)c3c2=O)c1 | 0.807 ± 0.081 |
| CCOc1ccn(-c2ccc(F)cc2)c(=O)c1C(=O)Nc1ccc(Oc2ccnc(N)c2Cl)c(F)c1 | 0.51 ± 0.092 |
| CCOc1cc(C(=O)N2CCC(N3CCN(C)CC3)CC2)ccc1Nc1ncc2c(n1)N(C1CCCC1)c1ccccc1C(=O)N2C | 0.457 ± 0.031 |
| N=C(N)NC(=N)NCCc1ccccc1 [Phenformin HCl] | 0.877 ± 0.042 |
| CC(C)CCN1c2nc(Nc3cc(F)c(O)c(F)c3)ncc2N(C)C(=O)C1C (stereo not drawn) | 0.717 ± 0.14 |
| N[C@@H]1CCCN(c2c(/C=C3\SC(=O)NC3=O)cccc2-c2ccccc2)C1 | 0.697 ± 0.13 |
| COc1cc(F)c(F)c(Nc2ccc(I)cc2F)c1NS(=O)(=O)C1(C[C@H](O)CO)CC1 [Refametinib (RDEA119, Bay 86-9766)] | 0.92 ± 0.01 |
| CC(C)(C)c1cnc(CSc2cnc(NC(=O)C3CCNCC3)s2)o1 | 0.573 ± 0.05 |

| Compound | relative cell viability |
| --- | --- |
| O=S(=O)(NCCNC/C=C/c1ccc(Br)cc1)c1cccc2cnccc12 | 0.577 ± 0.045 |
| Cc1c(CN2CCN(C(=O)[C@H](C)O)CC2)sc2c(N3CCOCC3)nc(-c3cnc(N)nc3)nc12 [Apitolisib (GDC-0980, RG7422)] | 0.47 ± 0.09 |
| Nc1ccc(C(=O)Nc2cccc(-c3nc(N4CCOCC4)c4oc5ncccc5c4n3)c2)cn1 | 0.303 ± 0.067 |
| CCn1c(N)c(C(=O)NC)c(=O)c2ccc(C#CC(C)(O)COC)nc21 (stereo not drawn) | 0.89 ± 0.16 |
| CN(C)Cc1cccc(N=C(c2ccccc2)c2c(O)[nH]c3cc(C(=O)N(C)C)ccc23)c1 | 0.79 ± 0.044 |
| CCCCCCCCCCCCc1ccc(S(=O)(=O)Nc2nncs2)cc1 | 0.877 ± 0.09 |
| CN1CCN(S(=O)(=O)c2ccc(-c3cnc(N)c(C(=O)Nc4cccnc4)n3)cc2)CC1 | 0.56 ± 0.087 |
| CNC(=O)c1ccc(C)c(-n2c(C)cc(OCc3ccc(F)cc3F)c(Br)c2=O)c1 | 0.747 ± 0.067 |
| COc1ccc2c(Oc3ccc(NC(=O)c4c(C)n(CC(C)(C)O)n(-c5ccccc5)c4=O)nc3)ccnc2c1 | 0.76 ± 0.052 |
| CN(C)CCOc1ccc(-c2nc(-c3ccncc3)c(-c3ccc4c(c3)CC/C4=N\O)[nH]2)cc1 | 0.833 ± 0.1 |
| CN(C)S(=O)(=O)c1ccc2c(c1)/C(=C/c1cc3c([nH]1)CCCC3)C(=O)N2 | 0.727 ± 0.081 |
| Cn1cc(/C=C2\C(=O)Nc3cccnc32)c2ccccc21 | 0.927 ± 0.015 |
| Cc1ccc(F)c(NC(=O)Nc2ccc(-c3cccc4[nH]nc(N)c34)cc2)c1 [Linifanib (ABT-869)] | 0.36 ± 0.046 |
| Cc1ccc(C(=O)Nc2ccc(CN3CCN(C)CC3)c(C(F)(F)F)c2)cc1C#Cc1cnc2cccnn12 | 0.64 ± 0.11 |
| COc1cc2ncnc(Nc3ccc(Cl)cc3F)c2cc1OC | 0.757 ± 0.14 |
| O=C(c1ccc(/C=C/c2n[nH]c3ccccc23)cc1)N1CCNCC1 | 0.773 ± 0.076 |
| C=CC(=O)N1CCC[C@@H](n2nc(-c3ccc(Oc4ccccc4)cc3)c3c(N)ncnc32)C1 | 0.933 ± 0.11 |
| COc1ccc(-c2ccc3c(N4CCOCC4)nc(N4C[C@@H](C)O[C@@H](C)C4)nc3n2)cc1CO | 0.7 ± 0.07 |
| O=C(O)c1ccc(-c2c[nH]c3ncc(-c4ccccc4)cc23)cc1C1CCCC1 | 0.81 ± 0.017 |
